From PubChem BioAssay (NCI)
This is part of a sample that, as a whole, favours compounds with a hit. Of some 79,000 tested, about 15% had one in any assay. Calls of active or inactive are those of the source. Cut-off read from the data, not from the text of the source: active = growth inhibition above about 70%; inactive = the rest. Where a SMILES comes first, the peptide text is derived from it. The star is where a group is joined. Boc = CC(C)(C)OC(=O)*

Assay: NCI Yeast Anticancer Drug Screen. Data for the mec2-1 strain (AID 157)
Conditions: S. cerevisiae mec2-1 strain, at 50.0 µM, stronger effect = higher value
Outline: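 Mutant yeast (mec2-1) grown with compound; growth inhibition relative to vehicle control reported.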

| SMILES | growth inhibition |
| --- | --- |
| CC(=O)CC(=O)Nc1cccc(O)c1 | -21.8% (inactive) |
| Nc1ccc(S(=O)(=O)N(CCO)CCO)cc1 | -28.2% (inactive) |
| CCOP(=O)(OCC)C(Cc1cn(S(=O)(=O)c2ccc(C)cc2)cn1)C(=O)O (stereo not given) | 12.5% (inactive) |
| Cc1ncc(CSC(=N)N)n1Cc1ccccc1 | -11.4% (inactive) |
| CC(C)(Nc1nc2c(ncn2C2OC(CO)C(O)C2O)c(=O)[nH]1)P(=O)(O)O (stereo not given) | -0.4% (inactive) |
| O=C(O)c1c(Br)c(Br)c(Br)c(Br)c1C1c2ccc(O)cc2Oc2cc(O)ccc21 | 25% (inactive) |
| Cc1cccc2c1Oc1ccccc1C2N1C(=O)/C(=C/c2ccc(Cl)c(Cl)c2)SC1=S (stereo not given) | -10.2% (inactive) |
| Cc1cc2c(C)n(Cc3ccc(Cl)cc3Cl)nc2c(C#N)c1C | -7.05% (inactive) |
| ClC1=C(Cl)C2(Cl)C3C(CC4C3C3(Cl)C(Cl)=C(Cl)C4(Cl)C3(Cl)Cl)C1(Cl)C2(Cl)Cl (stereo not given) | -7.4% (inactive) |
| Cc1ccc(CCCC(=O)O)cc1C | 2.65% (inactive) |
| C(=C\CSc1ccccn1)/CSc1ccccn1 | 6.4% (inactive) |
| Fc1ccc(CC(F)F)cc1 | -6.2% (inactive) |
| CC(=O)OC1/C=C(\C)C(OC(C)=O)C/C=C(/C)CCC2C(/C=C/C1=O)C2(C)C (stereo not given) | 74.4% (active) |
| c1cc2nc(c1)CSCCCCCCCCSC2 | 41% (inactive) |
| COc1c(C)c(C)c(Br)c(C)c1C | 7.65% (inactive) |
| C=C(CN(C)C)C1(c2ccccc2)CC2(CCCC2)C(=O)O1 (stereo not given) | 12% (inactive) |
| Cc1ccc(-c2nc3ccccc3cc2N)cc1 | 7.65% (inactive) |
| Cc1cccc(N=Nc2c(C)nc(N)nc2C)c1C | 6.55% (inactive) |
| CCC1(O)CC2CN(CCc3c([nH]c4ccccc34)C(C(=O)OC)(c3cc4c(cc3OC)N(C)C3C(O)(C(N)=O)C(O)C5(CC)C=CCN6CCC43C65)C2)C1 (stereo not given) (tested in a mixture with another compound) | -21.1% (inactive) |
| Nc1nc(N)nc(C2CC3C=CC2C3)n1 (stereo not given) | -13.9% (inactive) |

| SMILES | growth inhibition |
| --- | --- |
| COc1ccccc1/C=N/NC(=O)CCCCCCCCC(=O)N/N=C/c1ccccc1OC | -4% (inactive) |
| Nc1ccc2c(c1)C(=O)N(OS(=O)(=O)c1ccccc1)C2=O | 39% (inactive) |
| O=C(C[n+]1csc2ccccc21)c1ccc(-c2ccccc2)cc1 | 9.8% (inactive) |
| CN1C(=O)N/C(=C\c2ccc(S(=O)(=O)N/N=C\C(O)C(O)C(O)CO)cc2)C1=O (stereo not given) | -15% (inactive) |
| Clc1ccc2c(Cl)ncnc2c1I | -13.8% (inactive) |
| CCCCn1[nH]c(=O)ccc1=O | 7.6% (inactive) |
| CCCCCCCCC(=O)OCC(=O)c1ccc(-c2ccccc2)cc1 | -15.3% (inactive) |
| CC(C)(C)C([O-])=C1C(=O)c2ccccc2C1=O.CC(C)(C)C([O-])=C1C(=O)c2ccccc2C1=O.CC[O-].CC[O-].[Ti+4] | 47.1% (inactive) |
| Cc1cc([N+](=O)[O-])c(Cl)cc1Cl | 25.3% (inactive) |
| CC12CCC(CC1)C(C)(C)N=C(N)S2 | -10.8% (inactive) |
| Clc1ccc(N=Cc2ccc(C=Nc3ccc(Cl)c(Cl)c3)cc2)cc1Cl | -21.8% (inactive) |
| CCCC(=O)Oc1cccc(C)c1 | 4.75% (inactive) |
| CCCCCCCCCCCC(=O)NC(=S)Nc1cc(OC)ccc1OC | -7.25% (inactive) |
| CCCCN1CCNC1=S | -13.2% (inactive) |
| CCOC(=O)C(CC(C)C)NC(=O)C(Cc1ccccc1)NC(=O)CNC(=O)OC(C)(C)C (stereo not drawn) (Boc-Gly-Phe-Leu-OEt; configuration not given here) | 7.35% (inactive) |
| Cc1ccc(S(=O)(=O)Oc2c(Cl)c(Cl)c(Cl)c(Cl)c2Cl)cc1 | -10.1% (inactive) |
| CC1CC2C3(C1)CC(C(=O)OC3=O)C2(C)C (stereo not given) | -11.4% (inactive) |
| S=c1[nH]c(=S)c2[nH]cnc2[nH]1 | -5.45% (inactive) |
| COc1ccc2cc(C(C)C(O)c3cc(F)c(F)c(F)c3F)ccc2c1 (stereo not given) | -30.3% (inactive) |
| C=CCNC(=O)c1ccc[n+](CC(=O)Nc2ccccc2)c1 | -9.75% (inactive) |
